Binding signal data for 15 sequences are collected here from PMC3218832.

Among the targets are RELARELA (p65 homodimer) (Homo sapiens, UniProt Q04206 1-307); p50p50 homodimer (Homo sapiens, UniProt P19838 7-356); RELB subunit;p50 subunit (Homo sapiens;Homo sapiens, UniProt Q01201;P19838 120-401;7-356).
What all share (test): protein binding microarray; high values mean tight binding
Common to all, as to details: dsDNA, one strand shown

A further assay deals with T1, p52p52 homodimer (Homo sapiens, UniProt Q00653 4-332).
T1 sequence: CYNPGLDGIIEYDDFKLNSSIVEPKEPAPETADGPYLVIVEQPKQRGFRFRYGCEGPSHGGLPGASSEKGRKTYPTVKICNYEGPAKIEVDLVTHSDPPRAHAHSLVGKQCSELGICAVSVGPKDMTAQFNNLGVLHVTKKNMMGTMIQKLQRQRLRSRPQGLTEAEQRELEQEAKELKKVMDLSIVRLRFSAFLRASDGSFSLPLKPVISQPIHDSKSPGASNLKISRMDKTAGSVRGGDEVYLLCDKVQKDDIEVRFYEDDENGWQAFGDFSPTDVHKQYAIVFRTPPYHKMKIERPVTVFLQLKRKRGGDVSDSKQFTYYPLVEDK

Assay [1] has as its target RELA (p65) subunit of heterodimer;p50 subunit (Homo sapiens;Homo sapiens, UniProt Q04206;P19838 1-307;7-356).
Assay [2] addresses RELA (p65) subunit of heterodimer;p52 subunit (Homo sapiens;Homo sapiens, UniProt Q04206;Q00653 1-307;4-332).
In the next assay the target is T2, RELB subunit;p52 subunit (Homo sapiens;Homo sapiens, UniProt Q01201;Q00653 120-401;4-332).
T2 sequence 1: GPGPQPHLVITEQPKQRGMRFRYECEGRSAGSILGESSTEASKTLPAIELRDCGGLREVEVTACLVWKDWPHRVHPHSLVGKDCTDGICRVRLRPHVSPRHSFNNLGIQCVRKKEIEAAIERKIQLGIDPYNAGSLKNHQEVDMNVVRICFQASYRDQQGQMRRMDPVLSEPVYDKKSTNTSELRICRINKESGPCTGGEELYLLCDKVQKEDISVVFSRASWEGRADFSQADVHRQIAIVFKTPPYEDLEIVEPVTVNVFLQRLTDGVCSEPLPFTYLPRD
T2 sequence 2: T1 sequence

The target of assay [3] is C-Rel subunit;p50 subunit (Homo sapiens;Homo sapiens, UniProt Q04864;P19838 1-285;7-356).
Assay [4] deals with T3, C-Rel subunit;p52 subunit (Homo sapiens;Homo sapiens, UniProt Q04864;Q00653 1-285;4-332).
T3 sequence 1: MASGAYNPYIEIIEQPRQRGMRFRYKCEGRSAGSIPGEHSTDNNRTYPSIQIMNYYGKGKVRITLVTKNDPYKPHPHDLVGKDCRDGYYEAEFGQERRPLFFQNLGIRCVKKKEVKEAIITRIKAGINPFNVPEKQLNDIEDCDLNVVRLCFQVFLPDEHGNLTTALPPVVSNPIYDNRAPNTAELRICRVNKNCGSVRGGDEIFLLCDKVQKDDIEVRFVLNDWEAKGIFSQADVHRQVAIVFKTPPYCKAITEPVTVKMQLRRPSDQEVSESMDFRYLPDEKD
T3 sequence 2: T1 sequence

Chain of RELARELA (p65 homodimer) (Q04206 1-307): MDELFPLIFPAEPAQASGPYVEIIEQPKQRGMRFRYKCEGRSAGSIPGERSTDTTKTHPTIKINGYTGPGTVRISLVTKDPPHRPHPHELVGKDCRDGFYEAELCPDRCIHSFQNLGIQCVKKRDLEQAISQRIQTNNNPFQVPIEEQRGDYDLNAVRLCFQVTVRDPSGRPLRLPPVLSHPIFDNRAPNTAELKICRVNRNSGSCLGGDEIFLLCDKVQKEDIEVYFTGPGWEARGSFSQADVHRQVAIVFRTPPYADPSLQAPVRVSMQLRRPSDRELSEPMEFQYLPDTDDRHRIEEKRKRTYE
Chain of RELA (p65) subunit of heterodimer;p50 subunit (Q04206 1-307, chain 1 of 2): as the sequence (Q04206 1-307) above
Chain of RELA (p65) subunit of heterodimer;p50 subunit (P19838 7-356, chain 2 of 2): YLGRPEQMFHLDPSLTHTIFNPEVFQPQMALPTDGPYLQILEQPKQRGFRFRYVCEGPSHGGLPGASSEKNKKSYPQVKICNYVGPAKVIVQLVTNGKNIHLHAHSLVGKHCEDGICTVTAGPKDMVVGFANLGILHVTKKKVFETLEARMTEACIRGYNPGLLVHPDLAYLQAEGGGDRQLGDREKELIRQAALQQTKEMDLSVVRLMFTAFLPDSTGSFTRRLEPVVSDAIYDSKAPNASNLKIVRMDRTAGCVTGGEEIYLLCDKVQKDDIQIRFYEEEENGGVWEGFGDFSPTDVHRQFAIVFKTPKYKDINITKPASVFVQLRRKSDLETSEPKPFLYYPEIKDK
Chain of p50p50 homodimer (P19838 7-356): as the sequence (P19838 7-356, chain 2 of 2) above

As for AGAGTATTCCC, the binding signal in the assay with RELARELA (p65 homodimer) was determined as 1.05 z-score; in the assay with p50p50 homodimer it was 0.224 z-score; with p52p52 homodimer, 0.305 z-score; in assay [1] it was 0.534 z-score; in [2] it was 0.292 z-score; with RELB subunit;p50 subunit, 0.0188 z-score. The binding signal with RELB subunit;p52 subunit worked out at 0.0238 z-score; in assay [3] it was 0.73 z-score; in assay [4] it was 0.396 z-score.
Take GGATATGCCCT: the binding signal with RELARELA (p65 homodimer) is 0.304 z-score; in the assay with p50p50 homodimer, -1.18 z-score; in the assay with p52p52 homodimer it was -0.574 z-score; in assay [1] it was -0.276 z-score; in [2], -0.49 z-score; in the assay with RELB subunit;p50 subunit, -0.93 z-score. Moreover, the binding signal with RELB subunit;p52 subunit was -0.689 z-score; in assay [3] it was -0.384 z-score; in [4] it was -0.294 z-score.
As for GAGTATCCCCT, the binding signal stood at 0.0376 z-score in the assay with RELARELA (p65 homodimer); 1.26 z-score with p50p50 homodimer; 1.26 z-score in the assay with p52p52 homodimer; 1.29 z-score in [1]; 1.26 z-score in [2]; 1.28 z-score with RELB subunit;p50 subunit. In addition, the binding signal in the assay with RELB subunit;p52 subunit is 1.35 z-score; in assay [3], 0.928 z-score; in assay [4] it was 0.943 z-score.
Regarding GAAATAGTCCC, the binding signal was 0.835 z-score with RELARELA (p65 homodimer); 1.16 z-score with p50p50 homodimer; 1.31 z-score with p52p52 homodimer; 1.16 z-score in assay [1]; 0.964 z-score in [2]; 1.38 z-score with RELB subunit;p50 subunit. For the same sequence, the results for the binding signal (with RELB subunit;p52 subunit; in assay [3]; in [4]) were 0.953 z-score, 0.838 z-score and 0.853 z-score, respectively.
CAATGACCCCC: the binding signal with RELARELA (p65 homodimer) is -0.602 z-score; with p50p50 homodimer, 0.342 z-score; in the assay with p52p52 homodimer, 0.0634 z-score; in [1] it was 0.0857 z-score; in assay [2] it was 0.113 z-score; in the assay with RELB subunit;p50 subunit, 0.27 z-score. The binding signal in the assay with RELB subunit;p52 subunit is 0.286 z-score; in [3], -0.0621 z-score; in assay [4], -0.0557 z-score.
Turning to AGGGAGTTCCT, the binding signal with RELARELA (p65 homodimer) worked out at 0.744 z-score; with p50p50 homodimer it was 0.856 z-score; with p52p52 homodimer, 1.12 z-score; in [1], 0.667 z-score; in assay [2], 0.798 z-score; with RELB subunit;p50 subunit, 0.721 z-score. Besides, the binding signal worked out at 0.659 z-score with RELB subunit;p52 subunit, 0.315 z-score in assay [3] and 0.64 z-score in assay [4].
On to GGAGAAACCCT, for which the binding signal is 0.379 z-score with RELARELA (p65 homodimer); -0.144 z-score with p50p50 homodimer; 0.127 z-score in the assay with p52p52 homodimer; 0.478 z-score in [1]; 0.623 z-score in [2]; -0.35 z-score in the assay with RELB subunit;p50 subunit. In addition, the binding signal in the assay with RELB subunit;p52 subunit was found to be 0.176 z-score; in [3], 0.255 z-score; in assay [4], 0.637 z-score.
For GAGGAATCCCT, the binding signal turned out to be 0.176 z-score in the assay with RELARELA (p65 homodimer); 0.599 z-score in the assay with p50p50 homodimer; 0.671 z-score with p52p52 homodimer; 0.612 z-score in assay [1]; 0.532 z-score in [2]; 0.403 z-score with RELB subunit;p50 subunit. In addition, the binding signal in the assay with RELB subunit;p52 subunit was 0.517 z-score; in assay [3], 0.573 z-score; in assay [4], 0.416 z-score.
With GAGGTTATCCT, the binding signal with RELARELA (p65 homodimer) is -0.457 z-score; in the assay with p50p50 homodimer it was -0.539 z-score; in the assay with p52p52 homodimer, -0.329 z-score; in assay [1], -0.899 z-score; in [2] it was -0.657 z-score; in the assay with RELB subunit;p50 subunit, -0.734 z-score. Also, the binding signal was -0.759 z-score with RELB subunit;p52 subunit, -1.3 z-score in assay [3] and -0.681 z-score in [4].
Take CGGAATCCCCT: the binding signal with RELARELA (p65 homodimer) came out at 2.17 z-score; with p50p50 homodimer, 1.6 z-score; with p52p52 homodimer, 2.39 z-score; in assay [1], 2.3 z-score; in assay [2], 2.13 z-score; with RELB subunit;p50 subunit, 2.43 z-score. Also, the binding signal in the assay with RELB subunit;p52 subunit came out at 2.22 z-score; in assay [3], 1.83 z-score; in assay [4], 2.31 z-score.
AGAAGCATCCC: the binding signal was -0.382 z-score with RELARELA (p65 homodimer); -1.4 z-score in the assay with p50p50 homodimer; -0.607 z-score with p52p52 homodimer; -0.83 z-score in assay [1]; -0.795 z-score in [2]; -0.706 z-score in the assay with RELB subunit;p50 subunit. Further, the binding signal with RELB subunit;p52 subunit was -0.776 z-score; in assay [3], -1.06 z-score; in assay [4], -0.81 z-score.
As for CAAGACGCCCT, the binding signal with RELARELA (p65 homodimer) was -0.812 z-score; with p50p50 homodimer, -2.01 z-score; with p52p52 homodimer it was -0.745 z-score; in [1] it was -0.983 z-score; in [2] it was -0.966 z-score; in the assay with RELB subunit;p50 subunit, -1.04 z-score. Further, the binding signal was -0.904 z-score with RELB subunit;p52 subunit, -1.34 z-score in assay [3] and -0.839 z-score in assay [4].
On to AAGTGGGCCCT, for which the binding signal with RELARELA (p65 homodimer) is -0.584 z-score; with p50p50 homodimer, -0.904 z-score; in the assay with p52p52 homodimer, -0.603 z-score; in assay [1], -0.886 z-score; in [2] it was -0.714 z-score; in the assay with RELB subunit;p50 subunit, -0.762 z-score. In addition, the binding signal with RELB subunit;p52 subunit is -0.527 z-score; in assay [3], -1.25 z-score; in assay [4], -0.634 z-score.
Regarding AGGTACATCCT, the binding signal with RELARELA (p65 homodimer) was -0.603 z-score; in the assay with p50p50 homodimer it was -0.00392 z-score; in the assay with p52p52 homodimer, 0.047 z-score; in assay [1], -0.495 z-score; in assay [2] it was -0.249 z-score; in the assay with RELB subunit;p50 subunit it was -0.147 z-score. Also, the values for the binding signal (in the assay with RELB subunit;p52 subunit; in assay [3]; in [4]) were -0.293 z-score, -0.674 z-score and -0.415 z-score, respectively.
Turning to CGATGACCCCT, the binding signal is -0.679 z-score with RELARELA (p65 homodimer); -0.0343 z-score with p50p50 homodimer; -0.125 z-score with p52p52 homodimer; -0.386 z-score in assay [1]; -0.154 z-score in assay [2]; -0.223 z-score in the assay with RELB subunit;p50 subunit. Also, the binding signal in the assay with RELB subunit;p52 subunit is -0.0567 z-score; in assay [3], -0.665 z-score; in [4], -0.266 z-score.
